According to ChEMBL document CHEMBL3988442, “University of Dundee, Small-Polar-MMV Screening Library” (2021):
Out of some 48,000 compounds screened, about 13,000 (27%) showed an effect of 50% or more. The list shows a part of the results.

test system: Wolbachia pipientis; assay: Anti-Wolbachia Cell-Based Screen; format: functional; set-up: scale not given: in the data most compounds retested in dose-response had high values; conditions: 5 µM

**Q.** With `Cc1nnsc1CN1C[C@@H]2CC[C@H](C1)N(Cc1ccccc1)C2` as the compound, how does the “Percent Effect” value read?
**A.** -5.089%

**Q.** How did the “Percent Effect” value turn out when `CC(C)N(Cc1nccn1C)C(=O)c1cc(Cl)c[nH]c1=O` was run?
**A.** -15.2%

**Q.** With `CCC1=N[C@@]2(CC[C@@H]3CN(S(=O)(=O)CC(C)C)C[C@@H]32)C(=O)N1CC` as the compound, how does the “Percent Effect” value read?
**A.** 2.129%

**Q.** How did the “Percent Effect” value turn out when `CC(C(=O)N1CCN(c2cnccn2)CC1)n1cncn1` (stereo not given) was run?
**A.** -0.9189%

**Q.** For `Cc1ccc(N2CCC(C(O)Cc3ccccc3)CC2)nn1` (stereo not given), which “Percent Effect” value is on record?
**A.** -17.42%

**Q.** With `CCCC(=O)NC(C)(C)Cc1ccccc1OC` as the compound, how does the “Percent Effect” value read?
**A.** 8.655%

**Q.** How did the “Percent Effect” value turn out when `CNc1nc(CNC(=O)Nc2ccc(OC(C)C)cc2F)cs1` was run?
**A.** 6.813%

**Q.** With `CC(=O)NCC(=O)N1CCCC2(CCC(=O)N(CCc3c[nH]cn3)C2)C1` (stereo not given) as the compound, how does the “Percent Effect” value read?
**A.** 7.336%

**Q.** How did the “Percent Effect” value turn out when `CN1CC(c2ccccc2)CC12CCN(C(=O)c1ccc(F)cc1)CC2` (stereo not given) was run?
**A.** -4.742%

**Q.** How did the “Percent Effect” value turn out when `O=C(c1ccco1)N1CCc2c(nc(-c3ccncc3)[nH]c2=O)C1` was run?
**A.** 13.85%

**Q.** How did the “Percent Effect” value turn out when `O=C(c1cnc(-c2noc3cc(N4CCCC4)ccc23)s1)N1CCCC1` was run?
**A.** 0.8579%

**Q.** With `CC(C)(C)CC(=O)N1CCC(n2cc(C3(O)CCCC3)nn2)CC1` as the compound, how does the “Percent Effect” value read?
**A.** 20.32%

**Q.** Which “Percent Effect” value does the source give for `CS(=O)(=O)CCCNC(=O)NC1CC(c2cccc(Cl)c2)C1` (stereo not given) here?
**A.** -3.705%

**Q.** How did the “Percent Effect” value turn out when `Cc1cc(CN(CCO)c2ccccc2)on1` was run?
**A.** -2.201%

**Q.** For `Cc1cc(C)c(CNC(=O)N2CCN(c3cnccn3)CC2)c(=O)[nH]1`, which “Percent Effect” value is on record?
**A.** -4.919%

**Q.** How did the “Percent Effect” value turn out when `O=C(O)C(F)(F)F.O=C(c1cc[nH]n1)N1CC[C@@H]2CN(Cc3ccncc3)S(=O)(=O)[C@@H]2CC1` was run?
**A.** -5.267%

**Q.** How did the “Percent Effect” value turn out when `CN(CC1(C)COC1)C(=O)c1cc(-c2ccnn2C)nc2ccccc12` was run?
**A.** 116.9%

**Q.** How did the “Percent Effect” value turn out when `CCC(C)Sc1ncc(-c2c(C#N)c(N)nc3c2COCC3)cn1` (stereo not given) was run?
**A.** 95.02%

**Q.** For `CC1(CCC(=O)N2CCC(n3cc(C4(O)CCCC4)nn3)CC2)CC1`, which “Percent Effect” value is on record?
**A.** 8.722%

**Q.** How did the “Percent Effect” value turn out when `CCn1ncc2c1CCCC2NCc1csc(COC)n1` (stereo not given) was run?
**A.** 6.958%

**Q.** How did the “Percent Effect” value turn out when `CCOCC(=O)NCc1cc(C2CC2)n(C2CCCC2)n1` was run?
**A.** 2.551%

**Q.** `Cc1cnn(CC2CN(Cc3nc(-c4ccoc4)no3)CCO2)c1` (stereo not given) was tested. Which “Percent Effect” value did it give?
**A.** -0.2172%

**Q.** How did the “Percent Effect” value turn out when `CN1CCC(Cc2noc(CC3CC3)n2)CC1` was run?
**A.** 7.965%

**Q.** For `CN(C)C(=O)C1CCCN1c1ccnc2ccsc12` (stereo not given), which “Percent Effect” value is on record?
**A.** -11.69%

**Q.** `CN(C)CCNC(=O)c1cnc2c(c1)nc(-c1ccccc1Cl)n2C` was tested. Which “Percent Effect” value did it give?
**A.** -9.554%

**Q.** For `COc1ccc(C[C@H]2CN(c3nnc(C)s3)CC[C@@H]2OC)cc1.O=C(O)C(F)(F)F`, which “Percent Effect” value is on record?
**A.** 83.05%

**Q.** `CC(C)CC(=O)N1CC(=O)c2sc(Nc3ccc(F)cc3F)nc2C1` was tested. Which “Percent Effect” value did it give?
**A.** 102.3%

**Q.** Which “Percent Effect” value does the source give for `COCCNC(=O)CN(C)Cc1ccc(F)cc1Cl` here?
**A.** 14.02%

**Q.** Which “Percent Effect” value does the source give for `CCn1c(CN(C)C(=O)c2ccc(OC)nc2)nc2ccccc21` here?
**A.** -6.401%

**Q.** `O=C(NC1CCOCC1)c1cccc(C2CCCNC2)c1` (stereo not given) was tested. Which “Percent Effect” value did it give?
**A.** 85.12%

**Q.** `Cc1c(C(=O)N2CCCOCC2)nnn1-c1cccc2cnccc12` was tested. Which “Percent Effect” value did it give?
**A.** 5.187%

**Q.** Which “Percent Effect” value does the source give for `COc1cccc(C(=O)NC(C)CCN2CCOCC2)c1F` (stereo not given) here?
**A.** 4.529%

**Q.** How did the “Percent Effect” value turn out when `CC1(CCNC(=O)NCc2ccsc2)OCCO1` was run?
**A.** -10.92%

**Q.** For `Cc1[nH]ccc1C(=O)N1CCCN1C(=O)OC(C)(C)C`, which “Percent Effect” value is on record?
**A.** -3.846%

**Q.** How did the “Percent Effect” value turn out when `CN1CCOC(C(=O)N2CCCC(C)(C)CC2)C1` (stereo not given) was run?
**A.** -5.11%

**Q.** `CC1CCCCN1C(=O)c1cn(-c2ccc(C(F)(F)F)cn2)nn1` (stereo not given) was tested. Which “Percent Effect” value did it give?
**A.** -15.67%

**Q.** With `Cc1cnn(C2CCCN(C(=O)c3cnc4ccccc4n3)C2)c1` (stereo not given) as the compound, how does the “Percent Effect” value read?
**A.** -3.195%

**Q.** With `Cc1cncc(C(=O)N2CCCC(C(=O)CCc3ccccc3)C2)c1` (stereo not given) as the compound, how does the “Percent Effect” value read?
**A.** -18.81%

**Q.** `Cl.O=C(NCCn1nc(C2CCNC2)c2cccnc21)C1CC1` (stereo not given) was tested. Which “Percent Effect” value did it give?
**A.** 104.4%

**Q.** With `CC(=O)N1CCC(C(=O)NC2CC(C)(C)Oc3cc(C)ccc32)CC1` (stereo not given) as the compound, how does the “Percent Effect” value read?
**A.** -7.853%

**Q.** `CCCc1nnc2sc(C3CCN(C4CCN(C)CC4)CC3)nn12` was tested. Which “Percent Effect” value did it give?
**A.** 110.3%

**Q.** `COCCN(CCOC)C(=O)c1ccc(Cn2nc(C)cc2C)cc1` was tested. Which “Percent Effect” value did it give?
**A.** -2.502%

**Q.** For `CCc1ccc(C2CCCCCN2Cc2nc(CCOC)no2)o1` (stereo not given), which “Percent Effect” value is on record?
**A.** -5.886%

**Q.** `CNC(=O)C(NC(C)=O)c1ccc(F)c(F)c1` (stereo not given) was tested. Which “Percent Effect” value did it give?
**A.** -14.34%

**Q.** With `Cn1cc(CCNC(=O)N2CCCC(c3nncn3C)C2)cn1` (stereo not given) as the compound, how does the “Percent Effect” value read?
**A.** 107%

**Q.** For `CN(c1c(F)cccc1F)S(=O)(=O)c1cc2c(c(C(=O)O)c1)OCCO2`, which “Percent Effect” value is on record?
**A.** 7.763%

**Q.** For `C=Cn1cc(CN2CCc3nc(-c4cccnc4)nc(O)c3C2)c(C)n1`, which “Percent Effect” value is on record?
**A.** 93.89%

**Q.** For `O=C(NCc1ccc(F)cc1)NCC(O)(c1ccco1)C1CC1` (stereo not given), which “Percent Effect” value is on record?
**A.** -0.2956%

**Q.** How did the “Percent Effect” value turn out when `CCC(C)N(Cc1sccc1C)C(=O)c1cnc[nH]1` (stereo not given) was run?
**A.** 112.1%

**Q.** For `O=C(CC1Cn2ncnc2NC1=O)Nc1ccc(F)c(F)c1` (stereo not given), which “Percent Effect” value is on record?
**A.** 110.9%

**Q.** How did the “Percent Effect” value turn out when `Cc1ncc(CNc2cnccc2CO)s1` was run?
**A.** 7.83%

**Q.** How did the “Percent Effect” value turn out when `CC(C)[C@H]1CN(C(=O)CO)C[C@@H]1N(C)C` was run?
**A.** 109.8%

**Q.** Which “Percent Effect” value does the source give for `O=C1CCC2(CCCN(C(=O)Cc3ccccn3)C2)N1` (stereo not given) here?
**A.** -49.82%

**Q.** How did the “Percent Effect” value turn out when `O=C(c1cnc(-c2cccs2)s1)N1CCCN2CCCC2C1` (stereo not given) was run?
**A.** 13.8%

**Q.** `COC(=O)Cn1c(=O)nc2n1C(=O)N(c1ccc(Cl)cc1)C2` was tested. Which “Percent Effect” value did it give?
**A.** 5.835%

**Q.** `O=C(CSCC1CC1)N1CCCN(Cc2ccc(F)cc2)CC1` was tested. Which “Percent Effect” value did it give?
**A.** 113.6%

**Q.** With `CC(C)CC(=O)N1CC(=O)c2sc(NCCc3ccccc3)nc2C1` as the compound, how does the “Percent Effect” value read?
**A.** 112.3%

**Q.** `CC(NC(=O)Nc1cnn(CC(N)=O)c1)c1ccc(Cl)s1` (stereo not given) was tested. Which “Percent Effect” value did it give?
**A.** 9.25%

**Q.** Which “Percent Effect” value does the source give for `O=c1ccncn1Cc1csc(C2CC2)n1` here?
**A.** -22.65%

**Q.** `CC(CN1CCOCC1)NC1CCN(Cc2cccc(O)c2)CC1` (stereo not given) was tested. Which “Percent Effect” value did it give?
**A.** -2.88%

**Q.** How did the “Percent Effect” value turn out when `CN(C)C(CNC(=O)NCCc1cccc(O)c1)c1ccco1` (stereo not given) was run?
**A.** 7.876%

**Q.** With `c1csc(-c2noc(CCCNC3CCc4ncnn4C3)n2)c1` (stereo not given) as the compound, how does the “Percent Effect” value read?
**A.** 7.784%

**Q.** How did the “Percent Effect” value turn out when `Cc1ccc(CN(C)c2nccc(-c3cn(C)nc3C)n2)o1` was run?
**A.** -5.707%

**Q.** For `O=S(=O)(NCC1(O)CCCC1)c1ccccc1Br`, which “Percent Effect” value is on record?
**A.** 2.398%

**Q.** Which “Percent Effect” value does the source give for `O=C(Cc1cccs1)NCC1(O)CCSC1` (stereo not given) here?
**A.** 0.8903%

**Q.** With `COc1c(CNCc2ccc(N3CCOCC3)nc2)c(C)nn1C` as the compound, how does the “Percent Effect” value read?
**A.** -5.256%

**Q.** Which “Percent Effect” value does the source give for `Cc1cc(CNC(=O)c2cc(C(C)C)n(C)n2)ccc1S(C)(=O)=O` here?
**A.** -6.268%

**Q.** `COC(=O)NCC(=O)N1CCCC1c1nc(-c2ccccc2F)c[nH]1` (stereo not given) was tested. Which “Percent Effect” value did it give?
**A.** 0.1259%

**Q.** For `CC(C)c1ncc(CN2CCC(c3n[nH]cc3C(=O)N(C)C)C2)cn1` (stereo not given), which “Percent Effect” value is on record?
**A.** 128.3%

**Q.** `COc1ccc(CN(Cc2cncn2C)CC2CCCO2)cc1OC.O=C(O)CC(O)(CC(=O)O)C(=O)O` (stereo not given) was tested. Which “Percent Effect” value did it give?
**A.** -10.71%
